Source: PubChem (several laboratories)
In the library only some 4.4% were active in any assay of this set; here they are far more common.
tim23-1 inh – tim23-1 yeast growth inhibition | S. cerevisiae tim23-1 growth, BacTiter-Glo luminescence, 24 h | inhibition, % at 20 µM | 330,000 tested, 1.3% active;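 active means growth inhibition of the mutant yeast at or above 50%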;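 further: temperature-sensitive mutant grown at 25 °C; plate controls were DMSO-treated mutant yeast for no effect and medium wells lacking yeast for full effect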
tim10-1 inh – growth inhibitors of tim10-1 mutant yeast; S. cerevisiae tim10-1 ts strain growth, BacTiter-Glo, 24 h; inhibition, % at 20 µM; 330,000 tested, 2.2% active; AID 463190;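 active means inhibition of at least 40%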;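 further: mutant grown at 25 °C; 0% = DMSO wells with yeast and 100% = wells holding no yeast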
TIM10 inh – growth inhibitors of TIM10 yeast strain; S. cerevisiae TIM10 strain growth, BacTiter-Glo luminescence, 24 h; inhibition, % at 10 µM; AID 463195; 330,000 tested, 1.4% active;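 active means inhibition of 40% or more at the single tested concentration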;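 further: wild-type TIM10 isogenic control strain grown at permissive 25 °C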
Mot1-301 SUMO – blocks SUMOylation pathway, rescuing yeast Mot1-301 growth; 320,000 tested, 1% active; growth rescue, % at 18.8 µM; S. cerevisiae Mot1-301 growth rescue, ATP luminescence, 38.5C; percent above DMSO median, 100 means doubled; AID 2716;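 active means every valid replicate shows activation above 250% relative to neutral control wells; inactive means the rest, any valid replicate at or below 250%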;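 further: OY570 slx delta 5 strain wells were the positive control but not used for scaling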
PfHsp90 set2 – growth inhibition of yeast expressing Plasmodium Hsp90 | 310,000 tested, 0.32% active | AID 504621 | inhibition, % at 9.4 µM | S. cerevisiae expressing PfHsp90, BacTiter-Glo ATP, 48 h; yeast lacking PDR1 and PDR3 efflux regulators;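 active means every replicate shows inhibition above about 80%, whatever the replicate mean, limit read from the data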;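 further: 0% = DMSO neutral controls and 100% = 20 µM radicicol positive controls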
tim23-1 conf – tim23-1 yeast growth inhibition, confirmed. shares compounds with tim23-1 inh. S. cerevisiae tim23-1 growth, BacTiter-Glo luminescence, 24 h. inhibition, % at 20 µM. 4,400 tested, 83% active. AID 463218;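 active means inhibition above about 39% in either of two replicate wells at 20 µM, limit read from the data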;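 further: temperature-sensitive tim23-1 mutant grown at 25 °C; 0% = DMSO wells with yeast and 100% = medium wells without yeast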
* hit, by the source's call; · = no result shown.

SMILES	tim23-1 inh	tim10-1 inh	TIM10 inh	Mot1-301 SUMO	PfHsp90 set2	tim23-1 conf
O=c1cc(CSc2nnc(COc3cccc4ccccc34)o2)c2ccccc2[nH]1	-18	-5	-24	8	-34	·
COCCN1CCN(C(=O)c2cc(COc3cncc(Cl)c3)on2)CC1	6	-2	8	-1	20	·
COC(=O)c1sccc1NC(=O)Nc1ccc(C)c(C)c1	60*	36	33	-4	55	49*
CC(=O)Nc1nc2ccc(NC(=O)c3ccco3)cc2s1	1	22	17	-26	3	·
CCCCc1cc(O)c(CCCC)c(O)c1	53*	35	-3	-4	8	42*
CCn1cc(CN2CCC(C(=O)Nc3ccc(Oc4cccnc4)cc3)CC2)cn1	-3	-9	2	-12	4	·
N#C/C(=C\c1ccccc1)C(=O)Nc1cccnc1	50*	21	14	-5	-15	50*
COc1ccc(CNS(=O)(=O)c2ccc3c(c2)NC(=O)C(C)S3)cc1 (stereo unspecified)	9	4	1	9	-22	·
Cc1ccc(S(=O)(=O)/C(C#N)=C/c2c(Oc3ccc(Cl)cc3)nc3c(C)cccn3c2=O)cc1	50*	2	-12	140	·	24
CCCOc1cc(C)c(S(=O)(=O)NCc2cccs2)cc1C	36	5	18	51	-33	·
CCCCN1C(=O)C(O)=C(C(C)=O)C1c1ccc(OC)cc1OC (stereo unspecified)	1	7	-38	83	24	·
CCOc1ccc(C(C)=O)cc1COC(=O)CNC(=O)C12CC3CC(CC(C3)C1)C2	50*	26	22	-4	-7	35
O=C(N/N=C/c1cccs1)c1cc(-c2cccc3ccccc23)n[nH]1	51*	-40	-5	27	8	48*
CC12c3ccccc3C(c3ccccc31)C1C(=O)N(c3ccncc3)C(=O)C12 (stereo unspecified)	33	22	12	·	-31	·
CCOC(=O)c1[nH]c(C)c(C(=O)N2CCCC(Nc3ccc(C)c(C)c3)C2)c1C (stereo unspecified)	13	13	14	15	-16	·
CCC(C)n1c(=S)[nH]c2ccccc2c1=O (stereo unspecified)	14	33	27	-14	-7	·
COc1ccc(C(=O)Nc2nc3ccccc3s2)cc1	55*	-12	6	19	1	25
C/C(=N\NC(=O)c1ccccc1OCCOc1ccccc1)c1ccccc1F	53*	10	3	·	·	37
O=C(c1ccco1)N1CCN(C(=O)N2c3ccccc3Sc3ccccc32)CC1	56*	0	25	30	22	39
O=c1oc(CCCO)cc2ccc(/C=C/c3cccc([N+](=O)[O-])c3)cc12	5	15	-8	-10	-7	·
Fc1ccc(CNC(=S)Nc2ccc(Cl)cc2)cc1	7	11	22	6	25	·
COC(=O)[C@@]1(C)[C@H]2C(=O)N(Cc3ccccc3)C(=O)[C@H]2[C@H]2CN=C(SCc3ccc(C)cc3)N21	49	25	-5	·	-1	·
S=C1CCC(c2ccc(Cl)cc2)=NN1c1ccccc1	50*	34	37	37	4	34
FC(F)(F)c1cc(Nc2ccccc2)nc(-c2ccccn2)n1	51*	22	35	-15	9	34
O=C1NC(=O)c2cc([N+](=O)[O-])cc3cccc1c23	62*	3	-17	70	-9	49*
COc1ccc(NC(=O)Cc2nnc(SCC(=O)NC3CCCC3)n2C)cc1	13	6	-14	13	-13	·
O=C(N/N=C/c1cccc(OCc2ccccc2)c1)c1cccs1	55*	-7	-7	8	12	42*
OCc1cn(-c2ccccc2)nc1-c1ccc(Br)cc1	67*	-7	-3	31	-14	28
O=C(Nc1ccc(-c2noc(CCc3ccccc3)n2)cc1)c1ccco1	55*	38	30	-19	19	61*
COc1ccccc1/C=C(\NC(=O)c1ccccc1)C(=O)NCc1ccco1	6	-9	-8	42	34	·
